Experimental data taken from PubChem BioAssay (NCATS).
Inconclusive results are not listed. Activity calls are given as the source filed them. The call rests on the fitted dose curve; in most records, active means well fitted curve in the direction sought with a large enough effect; inconclusive means small, poorly fitted or top-dose-only effect, or another doubt; inactive means no such curve, though single readings can be large; an effect the other way counts as inactive or inconclusive.

Assays:
MCC-13 = test: qHTS assay to identify novel small-molecules to repurpose for Merkel cell carcinoma treatment (AID 1296009); details: MCC and control cell lines, CellTiter-Glo viability, 72 h; series mostly up to 46 µM; further: nearly all actives have a fitted effect of over 60% in size; further: potency means the concentration at half of the fitted maximal effect
Method in brief: (§1)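 After compound transfer in DMSO, plates were kept 72 hr at 37 degree celsius. Luminescent ATP signal from CellTiter-Glo served as viability measure, normalized against DMSO and no-cell controls.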

MCC-26 = test: as above; details: MCC and control cell lines, CellTiter-Glo viability, 72 h; series mostly up to 46 µM
Method in brief: as §1

MKL-1 = test: as above; details: MCC and control cell lines, CellTiter-Glo viability, 72 h; series mostly up to 46 µM
Method in brief: as §1

MKL-2 = test: as above; details: MCC and control cell lines, CellTiter-Glo viability, 72 h; series mostly up to 46 µM
Method in brief: as §1

UISO = test: as above; details: MCC and control cell lines, CellTiter-Glo viability, 72 h; series mostly up to 46 µM
Method in brief: as §1

C33A = test: Primary qHTS to identify gynecologic anti-cancer compounds using libraries of approved drugs and bioactive compounds (AID 1345084); details: Gynecologic cancer cell panel viability, ATPlite luminescence, 48 h; series mostly up to 57.5 µM; further: nearly all actives have a fitted effect of over 55% in size
Method in brief: (§2)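 Five-concentration response, 48 h; readout is ATP-driven luciferase luminescence.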

CAOV3 = test: as above; details: Gynecologic cancer cell panel viability, ATPlite luminescence, 48 h; series mostly up to 57.5 µM
Method in brief: as §2

CASKI = test: as above; details: Gynecologic cancer cell panel viability, ATPlite luminescence, 48 h; series mostly up to 57.5 µM
Method in brief: as §2

Es-2 = test: as above; details: Gynecologic cancer cell panel viability, ATPlite luminescence, 48 h; series mostly up to 57.5 µM
Method in brief: as §2

HeLa = test: as above; details: Gynecologic cancer cell panel viability, ATPlite luminescence, 48 h; series mostly up to 57.5 µM
Method in brief: as §2

Hek293T = test: as above; details: Gynecologic cancer cell panel viability, ATPlite luminescence, 48 h, control line for the selectivity index; series mostly up to 57.5 µM
Method in brief: as §2

JEG-3 = test: as above; details: Gynecologic cancer cell panel viability, ATPlite luminescence, 48 h; series mostly up to 57.5 µM
Method in brief: as §2

PA-1 = test: as above; details: Gynecologic cancer cell panel viability, ATPlite luminescence, 48 h; series mostly up to 57.5 µM
Method in brief: as §2

SKOV3 = test: as above; details: Gynecologic cancer cell panel viability, ATPlite luminescence, 48 h; series mostly up to 57.5 µM
Method in brief: as §2

Tov-21-G = test: as above; details: Gynecologic cancer cell panel viability, ATPlite luminescence, 48 h; series mostly up to 57.5 µM
Method in brief: as §2

Tov112D = test: as above; details: Gynecologic cancer cell panel viability, ATPlite luminescence, 48 h; series mostly up to 57.5 µM
Method in brief: as §2

[1] = Drug repurposing screens with cells derived from glioblastoma tumor samples (AID 1345199); details: GBM patient neurospheres viability, ATP luminescence, 48 h; further: nearly all actives have a fitted effect of over 40% in size; further: potency means the concentration at half of the fitted maximal effect
Method in brief: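 Four patient lines of CD133+ GBM neurospheres were screened at several concentrations; hits were retested in those lines plus three slower-growing GBM lines, using 48-hour treatment and ATP-based viability.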

WaGa = test: qHTS assay to identify novel small-molecules to repurpose for Merkel cell carcinoma treatment (AID 1296009); details: MCC and control cell lines, CellTiter-Glo viability, 72 h; series mostly up to 46 µM; further: nearly all actives have a fitted effect of over 60% in size; further: potency means the concentration at half of the fitted maximal effect
Method in brief: as §1

OV90 = test: Primary qHTS to identify gynecologic anti-cancer compounds using libraries of approved drugs and bioactive compounds (AID 1345084); details: Gynecologic cancer cell panel viability, ATPlite luminescence, 48 h; series mostly up to 57.5 µM; further: nearly all actives have a fitted effect of over 55% in size
Method in brief: as §2

[2] = at 45.9 µM (top of the series), tumour line B
[3] = at 45.9 µM (top of the series), tumour line D
[4] = at 46 µM (top of the series), tumour line A
[5] = at 108 µM (top of the series), tumour line B
[6] = at 108 µM (top of the series), tumour line D
On the % scale 0 is the no-effect control and ±100 the full control effect.

Cc1ncc2n1-c1ccc(Cl)cc1C(c1ccccc1F)=NC2
inactive: Potency (MCC-13) | Potency (MCC-26) | Potency (MKL-1) | Potency (MKL-2) | Potency (UISO) | Potency (C33A) | Potency (CAOV3) | Potency (CASKI) | Potency (Es-2) | Potency (HeLa) | Potency (Hek293T) | Potency (JEG-3) | Potency (PA-1) | Potency (SKOV3) | Potency (Tov-21-G) | Potency (Tov112D) | activity, negative = cell killing [1, 2] -17.8% | activity, negative = cell killing [1, 3] -1.25%

CCCC(C)C1(CC)C(=O)N=C(S)NC1=O (stereo not given)
inactive: Potency (MCC-13) | Potency (MCC-26) | Potency (MKL-1) | Potency (MKL-2) | Potency (UISO) | Potency (WaGa) | Potency (C33A) | Potency (CASKI) | Potency (Es-2) | Potency (HeLa) | Potency (Hek293T) | Potency (JEG-3) | Potency (PA-1) | Potency (Tov-21-G) | Potency (Tov112D) | activity, negative = cell killing [1, 2] -11.2% | activity, negative = cell killing [1, 3] -14.3% | activity, negative = cell killing [1, 4] -28.3%

Nc1ccc(Cl)cc1C(=O)c1ccccc1F
inactive: Potency (MCC-13) | Potency (MCC-26) | Potency (MKL-1) | Potency (MKL-2) | Potency (WaGa) | Potency (C33A) | Potency (CASKI) | Potency (Es-2) | Potency (HeLa) | Potency (Hek293T) | Potency (JEG-3) | Potency (OV90) | Potency (PA-1) | Potency (SKOV3) | Potency (Tov-21-G) | Potency (Tov112D)

COc1cc(C[C@@H](C)N)c(OC)cc1C
inactive: Potency (MCC-13) | Potency (MCC-26) | Potency (MKL-1) | Potency (MKL-2) | Potency (UISO) | Potency (WaGa) | Potency (CAOV3) | Potency (CASKI) | Potency (Es-2) | Potency (HeLa) | Potency (Hek293T) | Potency (JEG-3) | Potency (PA-1) | Potency (SKOV3) | Potency (Tov-21-G) | Potency (Tov112D) | activity, negative = cell killing [1, 5] -21.2% | activity, negative = cell killing [1, 6] -18.9%
active: Potency ([1]; tumour line A) 31.6 µM

CNC(=O)NC(O)C(Cl)(Cl)Cl (stereo not given)
inactive: Potency (MCC-13) | Potency (MCC-26) | Potency (MKL-1) | Potency (MKL-2) | Potency (UISO) | Potency (WaGa) | Potency (C33A) | Potency (CASKI) | Potency (Es-2) | Potency (HeLa) | Potency (JEG-3) | Potency (OV90) | Potency (PA-1) | Potency (SKOV3) | Potency (Tov-21-G) | Potency (Tov112D) | activity, negative = cell killing [1, 2] -2.48% | activity, negative = cell killing [1, 3] 7% | activity, negative = cell killing [1, 4] -5.01%

Oc1ccc2[nH]cc(CCCCN3CC=C(c4ccccc4)CC3)c2c1
inactive: Potency (MCC-13) | Potency (MCC-26) | Potency (C33A) | Potency (CASKI) | Potency (Es-2) | Potency (HeLa) | Potency (JEG-3) | Potency (OV90) | Potency (SKOV3) | Potency (Tov-21-G) | Potency (Tov112D)
active: Potency (MKL-1) 8.41 µM | Potency (MKL-2) 5.96 µM | Potency (UISO) 8.41 µM | Potency (WaGa) 2.99 µM

CCC(=O)OC1(c2ccccc2)CCN(C)CC1
inactive: Potency (MCC-13) | Potency (MCC-26) | Potency (MKL-1) | Potency (MKL-2) | Potency (UISO) | Potency (WaGa) | Potency (C33A) | Potency (CASKI) | Potency (Es-2) | Potency (HeLa) | Potency (Hek293T) | Potency (JEG-3) | Potency (OV90) | Potency (PA-1) | Potency (SKOV3) | Potency (Tov-21-G) | Potency (Tov112D) | activity, negative = cell killing [1, 5] -0.343% | activity, negative = cell killing [1, 6] -13.5%
active: Potency ([1]; tumour line A) 50.1 µM
